IL-1B inflam inh: inflammasome signaling inhibition, IL-1 beta readout | AID 743279 | activity change, % at 57.5 µM | 360,000 tested, 4.7% active | THP-1 LPS/ATP IL-1B secretion, AlphaLISA, 16 h; active compounds read low; in the data active = activity change below about -50%; inconclusive = mostly about -30% to -49%; note: % is set by controls: 0 for no effect and ±100 for the full control effect
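THP-1 cells pretreated 1 hr with compounds (up to 57.5 uM final), then stimulated with LPS (250 ng/mL final) plus ATP (1.25 mM final); secreted IL-1B measured by AlphaLISA after 16 hr, decreased signal indicating inhibition.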
HT1080 IDH1KD tx: toxicity to HT-1080 IDH1 knockdown cells (counter line) | Potency, µM (doses to about 46.1 µM), inactives show at the top dose activity, negative = toxicity, usual class: cytotoxic | 360,000 tested, 2% active | HT-1080 IDH1 knockdown viability, ATP luminescence, 48 h;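 note: potency is the fitted concentration of half-maximal effect; 0% = DMSO wells and -100% = cell-free medium wells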
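% activity derives from luminescence (CellTiter-Glo), normalised to DMSO and no-cell wells. HT-1080-IDH1KD cells, 750/well, had 48 h compound exposure at 37 °C.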
HT1080NT lethal: kills 2HG-producing HT-1080-NT fibrosarcoma cells; HT-1080-NT fibrosarcoma viability, CellTiter-Glo ATP luminescence, 48 h; Potency, µM (titrated, usually from 46.1 µM), for inactives: at the top dose activity, negative = less viability, usual class: cytotoxic; 360,000 tested, 1.6% active;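 note: NT is the 2HG producing partner of a matched IDH1 knockdown line; potency is the fitted concentration of half-maximal effect; 0% = DMSO-treated cells and -100% = media-only wells without cells; nearly all actives have a fitted effect of over 55% in size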
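HT-1080-NT; 750 cells/well; 5% FBS RPMI; 48 h compound, 37 degrees C; CellTiter-Glo luminescence; curve fitting and curve-class assignment.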
HepG2 tox: HepG2 cytotoxicity, counter-screen for TGF-b inhibitors; 410,000 tested, 0.76% active; Potency, µM (doses to about 46.1 µM), inactives show top-dose activity change, negative = cytotoxicity, actives largely listed as cytotoxic; AID 588856; HepG2 CAGA-GFP viability, ATP luminescence, 18 h; note: potency is the fitted concentration of half-maximal effect
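HepG2 CAGA-GFP cells (1000/well, DMEM with 1% FBS) received compound, then TGF-beta at 500 pg/mL final, and were incubated 18 hours at 37 degrees C. Viability was read by CellTiter-Glo luminescence. Media-only wells were set as complete cell-killing and DMSO as no toxicity.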
Giardia killer: kills Giardia lamblia; Giardia lamblia trophozoite viability; activity change, % at 7.66 µM, hits read low; 340,000 tested, 0.15% active; AID 540267; in the data active = activity change below about -80%; inconclusive = between about -30% and that limit;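 note: parasites exposed to compound for two days anaerobically before the ATP read; % is set by controls: 0 for no effect and ±100 for the full control effect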
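Killing of trophozoites was scored by loss of ATP luminescence after a 48 hrs anaerobic exposure to compounds at 37 deg C, using 100 cells per well.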
TGFb inhibitor: inhibitors of TGF-b signaling; HepG2 CAGA-GFP TGF-b/SMAD3 reporter, GFP fluorescence, 18 h; TGF-beta stimulated, 500 pg/mL final; Potency, µM (highest dose often 46.1 µM), for the others: at the highest dose activity, negative = inhibition, hits mostly inhibitors; 410,000 tested, 1.2% active; note: potency is the fitted concentration of half-maximal effect; % is set by controls: 0 for no effect and ±100 for the full control effect; nearly all actives have a fitted effect of over 65% in size
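HEPG2 CAGA-GFP reporter cells (1000/well, DMEM with 1% FBS) received compounds, then recombinant TGF-beta at 500 pg/mL final for 18 hours at 37 degrees C. Per-cell GFP summed per well was normalised to unstimulated and stimulated DMSO controls before curve fitting.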
Numbers without * were called inactive; i = inactive; ? = inconclusive; . = no result given. In the library only some 6.5% were active in any assay of this set; here they are far more common. Unless noted, calls come from the whole dose curve; as a rule, active = well fitted curve in the direction sought with a large enough effect; inconclusive = small, poorly fitted or top-dose-only effect, or another doubt; inactive = no such curve, though single readings can be large; an effect the other way counts as inactive or inconclusive.

SMILES | IL-1B inflam inh | HT1080 IDH1KD tx | HT1080NT lethal | HepG2 tox | Giardia killer | TGFb inhibitor
CCn1c(SCC(=O)N(C)CC(=O)Nc2ccc(F)c(F)c2F)nnc1-c1ccco1 | i | 13% | 2% | 0% | 6 | -2%
Cc1cccc(-c2cc3nc(C)cc(NCCCn4ccnc4)n3n2)c1 | -106* | ? | ? | -36% | -6 | -12%
Cn1c(SCC(=O)N2CCCc3ccccc32)nc2cccnc21 | -12 | -12% | 0% | -12% | -24 | -1%
Cc1ccc(-c2nnnn2-c2ccc(C)cc2)cc1 | 7 | 0% | 2% | 2% | 12 | -1%
c1ccc(OCc2nnc3sc(C4COc5ccccc5O4)nn23)cc1 (stereo not given) | -24 | 2% | -10% | -1% | 10 | 4%
CC(O)(c1cccnc1)c1nc(-c2cccc(C(F)(F)F)c2)cs1 (stereo not given) | -7 | ? | 23µM* | -28% | . | 5%
COc1cccc(-c2cc(NC=O)c3ncc(-c4ccc(OC)c(OC)c4)n3c2)c1 | -30 | 6.5µM* | 2.9µM* | -27% | . | ?
COc1ccc(NC(=O)Nc2cc(C)ccc2F)cc1OC | -51* | ? | ? | -9% | 3 | -1%
Cc1ccc(C)c(NS(=O)(=O)c2cc(C(=O)NCC3CCCO3)ccc2C)c1 (stereo not given) | 9 | -23% | -2% | -4% | -12 | 1%
CCCS(=O)(=O)c1nc(C)cc(C)c1S(C)(=O)=O | 31 | 2% | 6% | -2% | -1 | -1%
O=C(NC(=S)Nc1ccc(Br)cn1)c1cccs1 | 39 | -3% | -5% | 3% | -15 | -19%
CSc1ccc(/C=C/C(=O)c2ccc(NC(=O)Cc3ccccc3)cc2)cc1 | -20 | 16µM* | ? | -25% | 7 | -16%
Fc1cccc(CSc2ccc(-c3cccs3)nn2)c1 | . | . | . | -29% | . | -14%
COc1ccc(NC(=O)C2CCCN(S(C)(=O)=O)C2)cc1Cl (stereo not given) | 16 | 12% | 16% | 0% | -1 | 1%
O=C(Cc1cccc([N+](=O)[O-])c1)Nc1cccc(C(=O)N2CCOCC2)c1 | -9 | 0% | -1% | -1% | 1 | -2%
Cc1[nH]c2ccccc2c1C(=O)COC(=O)c1c(-c2c(F)cccc2Cl)noc1C | ? | -9% | 3% | -6% | 11 | 13µM*
Cc1c(CCC(=O)NCCCn2ccnc2)c(=O)oc2c(C)c3occ(C(C)(C)C)c3cc12 | -97* | 18µM* | ? | -25% | -5 | ?
CCc1ccccc1N(C(=O)CNC(=O)c1ccco1)C(C(=O)NC1CCCC1)c1cccnc1 (stereo not given) | 5 | 28% | 19% | -1% | 9 | -10%
CN(C)S(=O)(=O)c1ccc(-c2csc(N/N=C/c3ccc(O)cc3)n2)cc1 | -103* | 4.1µM* | 9.2µM* | 13µM* | -2 | ?
O=C(c1cnn2c1NC(c1ccco1)CC2C(F)(F)F)N1CCN(c2cccc(Cl)c2)CC1 (stereo not given) | -12 | 18µM* | 15µM* | -14% | -4 | ?
Cc1cc(C)cc(NC2=NCC(=O)N2Cc2ccccc2)c1 | 18 | -7% | -13% | 4% | -5 | 0%
COCCCn1c(=N)c(C(=O)NCc2ccco2)cc2c(=O)n3cccc(C)c3nc21 | . | . | . | -29% | . | 0%
O=C1NC(c2ccccc2)=C(c2ccc3ccccc3n2)C(c2ccccc2)N1 (stereo not given) | 3 | -14% | -10% | -34% | 2 | ?
Fc1cccc(CSc2nc3ncc(Cl)cc3[nH]2)c1 | . | -12% | -6% | -32% | 5 | 0%
CC(C)C[C@H](CO)N(Cc1ccccc1)S(=O)(=O)N(Cc1ccccc1)[C@@H](CO)CC(C)C | -87* | ? | ? | -111% | -21 | ?
SMILES | IL-1B inflam inh | HT1080 IDH1KD tx | HT1080NT lethal | HepG2 tox | Giardia killer | TGFb inhibitor
O=C(CN1c2ccccc2Sc2ccccc21)N/N=C/c1ccc([N+](=O)[O-])cc1 | -9 | -1% | -14% | 0% | 18 | 0%
COc1ccc(C(=O)Nc2c(N)nc(SCC(=O)Nc3ccc(NC(C)=O)cc3)[nH]c2=O)cc1 | i | 9% | 1% | 48% | -11 | 9%
Cc1ccc(OC(=O)CSc2nnc(-c3cccs3)o2)c(C)c1 | . | . | . | 0% | . | 38%
COc1ccc(/C=C/C(=O)c2ccc(C)c([N+](=O)[O-])c2)cc1O | ? | ? | -12% | 20µM* | 29 | 18µM*
Cc1ccccc1OCCCCCNCCO | 1 | 4% | -12% | -25% | 5 | 10%
CN(C)C(CNC(C(=O)Nc1ccc([N+](=O)[O-])cc1Br)c1ccccc1)c1ccccc1 (stereo not given) | -73* | 23µM* | 23µM* | -4% | -15 | -12%
COCCn1c(N)c(C(=O)NCC2CCCO2)c2nc3ccccc3nc21 (stereo not given) | -18 | -9% | -12% | -22% | 3 | 2%
FC(F)Oc1ccc(NC(=S)NNc2ccnc3cc(Cl)ccc23)cc1 | -93* | 21µM* | 26µM* | -12% | -5 | -27%
O=C(/C=C/c1ccc2c(c1)OCO2)c1ccc(F)cc1 | -74* | 22% | 5% | -15% | 19 | ?
COCCNC(=O)c1cc(-c2ccc(-c3ccccc3)cc2)nc2ccccc12 | -66* | ? | ? | -17% | 13 | 0%
COc1cc(CNc2ccc(S(N)(=O)=O)cc2)ccc1OCc1ccccc1F | -7 | -10% | -2% | -19% | 21 | -17%
COc1ccc(NC(=O)COc2cccc(C(F)(F)F)c2)cn1 | -14 | 6% | -3% | 22% | -29 | 26%
Cc1cc(Sc2nnc(/N=C/N(C)C)s2)c2ccccc2n1 | -89* | 18µM* | 15µM* | 11µM* | -16 | 8.9µM*
CSc1cccc(Nc2cc(C(=O)NCCCN(Cc3ccccc3)C(C)C)c3ccccc3n2)c1 | . | . | . | 10µM* | . | ?
Cc1cc(C(=O)OCC(=O)Nc2ccccc2C)c(C)o1 | 10 | 14% | 10% | 3% | -6 | 1%
O=C(Cn1nc(C(F)(F)F)c2c1CCCC2)Nc1ccc(F)c(Cl)c1 | . | . | . | -86% | . | 11µM*
O=C(O)C1CCCCC1C(=O)NCCc1ccc(Cl)cc1 (stereo not given) | -63* | 22% | 21% | 2% | -10 | 2%
COc1ccc(F)c(CN2CCC(CO)(Cc3cccc(C(F)(F)F)c3)CC2)c1 | ? | -25% | ? | -45% | -3 | ?
Cn1cc(CN2CCCC(C(=O)Nc3cccc(-c4cc5ccccc5[nH]4)c3)C2)cn1 (stereo not given) | -92* | 29µM* | ? | -34% | -7 | ?
